The values below come from PubChem BioAssay AID1159577 (Broad Institute, 2015).

Screen size: about 1,300 compounds; about 240 (18%) were called active. Not shown: some 8% with an inconclusive outcome. How the calls were made is not given here. The list is a sample of the results. Entries with a potency or affinity are not part of this list.

The test can be described thus: toxicity to human hepatoma HepG2 cells – cell-based, cherry-picked samples, cytotoxicity control, dose response (AID 1159577). As to conditions: HepG2 cytotoxicity counterscreen, plate reader; series mostly up to 19.5 µM.
For `COc1ccc2c3c([nH]c2c1)[C@H](CO)N(Cc1ccccc1Cl)CC31CN(C(=O)C2CC2)C1`, the call was inactive.

Take `C[C@@H]1CN([C@@H](C)CO)C(=O)c2cccc(NC(=O)c3ccc(-c4nccs4)cc3)c2O[C@H]1CN(C)Cc1ccc(Cl)c(Cl)c1`: the molecule was classed as inactive.

In the case of `C[C@H](O)C#Cc1cnc2c(c1)C(=O)N([C@@H](C)CO)C[C@@H](C)[C@@H](CN(C)C(=O)Cc1ccncc1)O2`, the molecule was called inactive.

As to `CO[C@H]1CN(C)C(=O)c2ccc(NC(=O)c3nc4ccccc4s3)cc2OC[C@H](C)N(Cc2ccncc2)C[C@@H]1C`, the molecule was classed as inactive.

For `C[C@@H]1CN([C@@H](C)CO)S(=O)(=O)c2ccc(C#CC3CCCC3)cc2O[C@H]1CN(C)C(=O)Cc1ccncc1`, the molecule was called inactive.

As to `CC(C)C#Cc1ccc([C@@H]2[C@H](CO)N3CCCCN(C(=O)c4ccc5c(c4)OCO5)C[C@@H]23)cc1`, the molecule was called inactive.

As to `C[C@@H](O)C#Cc1ccc([C@H]2[C@H]3CN(S(=O)(=O)c4ccccc4)CCCCN3[C@H]2CO)cc1`, the outcome was inactive.

Consider `COc1ccc2c3c(n(C)c2c1)[C@H](CO)N(C(=O)Nc1ccc(F)cc1)CC31CCN(C(=O)c2ccc3c(c2)OCO3)CC1`, for which the molecule was called inactive.

As for `CC(C)(C)S(=O)N1Cc2cc(C(=O)NCc3ccc4c(c3)OCO4)nc(-c3cccc(-c4cc5ccccc5o4)c3)c2[C@H]1CCO` (some centres not stated), the molecule was classed as inactive.

For the molecule `COc1ccc2c3c(n(C)c2c1)[C@@H](CO)N(C(=O)C1CCCC1)CC31CCN(C(=O)Nc2cccc(F)c2)CC1`, the outcome was inactive.

As for `O=C(Nc1ccccc1F)N1CCCCN2[C@@H](CO)[C@@H](c3ccc(C#Cc4cccnc4)cc3)[C@@H]2C1`, the call was inactive.

Regarding `C[C@H]1CN([C@@H](C)CO)S(=O)(=O)c2ccc(-c3ccc(C#N)cc3)cc2O[C@H]1CN(C)CC1CC1`, the molecule was classed as inactive.

Regarding `CCS(=O)(=O)N1CCC2(CC1)CN(S(=O)(=O)c1ccc(C)cc1)[C@@H](CO)c1[nH]c3cc(OC)ccc3c12`, the result was inactive.

In the case of `FC(F)(F)c1cccc(CN2[C@@H]3CNC[C@H]2[C@@H]3c2ccc(-c3cccnc3)cc2)c1`, the result was inactive.

Consider `Cc1cccc(S(=O)(=O)N2C[C@@H]3N[C@H](C2)C3c2ccc(-c3cccnc3)cc2)c1` (some centres not stated), for which the molecule was called inactive.

For the molecule `c1cncc(-c2ccc(C3[C@@H]4CN(Cc5nccs5)C[C@H]3N4)cc2)c1` (some centres not stated), the outcome was inactive.

As to `Fc1cccc(-c2ccc(C3[C@@H]4CN(Cc5cncnc5)C[C@H]3N4)cc2)c1` (some centres not stated), the molecule was called inactive.

For `O=C(C1CCCC1)N1CC(=O)N2[C@H](CO)[C@H](c3ccc(-c4cccnc4)cc3)[C@H]2C1`, the call was inactive.

In the case of `C[C@@H]1CN([C@H](C)CO)S(=O)(=O)c2ccc(C#Cc3ccccc3)cc2O[C@H]1CN(C)S(=O)(=O)c1cn(C)cn1`, the molecule was classed as inactive.

For the molecule `CC(C)C#Cc1ccc([C@@H]2[C@@H](CO)N3C(=O)CN(C(=O)C4CCCCC4)C[C@@H]23)cc1`, the molecule was classed as inactive.

`CO[C@@H]1CN(C)C(=O)c2ccc(NC(=O)C3CC3)cc2OC[C@@H](C)N(Cc2ccccc2)C[C@H]1C`: the outcome was inactive.

With `CC(=O)N1CC2(C1)[C@@H](c1ccc(-c3cccc(F)c3)cc1)[C@@H](CO)N2CC1CCCC1`, the molecule was called inactive.

On to `O=C(c1ccccc1F)N1C[C@H]2[C@@H](c3ccccc31)[C@@H](CO)N2C(=O)c1ccc(F)cc1`, for which the call was inactive.

In the case of `CCS(=O)(=O)N1CC2(CN(Cc3ccccc3F)[C@@H](CO)c3[nH]c4cc(OC)ccc4c32)C1`, the molecule was classed as inactive.

Consider `CCCC(=O)Nc1ccc2c(c1)OC[C@@H](C)N(Cc1ccccc1F)C[C@@H](C)[C@H](OC)CN(C)C2=O`, for which the molecule was classed as inactive.

With `O=C(c1ccncc1)N1CC(=O)N2[C@H](C1)[C@@H](c1ccc(-c3cccnc3)cc1)[C@@H]2CO`, the call was inactive.

In the case of `O=C(C1CCCCC1)N1CC(=O)N2[C@H](CO)[C@@H](c3ccc(C#CCc4ccccc4)cc3)[C@@H]2C1`, the result was inactive.

For `O=C(C1CC1)N1CC(=O)N2[C@H](CO)[C@@H](c3ccc(C#CCc4ccccc4)cc3)[C@@H]2C1`, the call was inactive.

Turning to `O=C(C1CCCC1)N1CC(=O)N2[C@H](CO)[C@@H](c3ccc(C#CCc4ccccc4)cc3)[C@@H]2C1`, the call was inactive.

In the case of `COc1ccc(C#Cc2ccc([C@H]3[C@H]4CN(C(=O)c5ccccc5)CC(=O)N4[C@H]3CO)cc2)cc1`, the molecule was classed as inactive.

`O=C(Cc1ccccc1)N1CC(=O)N2[C@H](CO)[C@H](c3ccc(C#CCc4ccccc4)cc3)[C@H]2C1`: the call was inactive.

In the case of `O=C(C1CCC1)N1CC(=O)N2[C@H](CO)[C@@H](c3ccc(C#CCc4ccccc4)cc3)[C@@H]2C1`, the result was inactive.

With `O=C(C1CCC1)N1CC(=O)N2[C@H](CO)[C@@H](c3ccc(C#CCc4ccccc4)cc3)[C@H]2C1`, the call was inactive.

In the case of `COc1cccc(C#Cc2ccc([C@H]3[C@@H](CO)N4C(=O)CN(C(=O)c5ccccc5)C[C@H]34)cc2)c1`, the result was inactive.

As to `C[C@H]1CN([C@@H](C)CO)C(=O)c2c(c3ccccc3n2C)-c2ccccc2CO[C@@H]1CN(C)S(=O)(=O)c1ccc(F)cc1`, the call was inactive.

Regarding `N#C[C@H]1[C@@H](c2ccc(C#Cc3ccccc3F)cc2)[C@@H](CO)N1C(=O)C1CCC1`, the outcome was inactive.

For `C[C@H]1CN([C@@H](C)CO)S(=O)(=O)c2ccc(C#Cc3ccccc3)cc2O[C@H]1CN(C)C(=O)C1CC1`, the call was inactive.

For `CCCC(=O)Nc1ccc2c(c1)OC[C@@H](C)N(Cc1cc(F)ccc1F)C[C@@H](C)[C@H](OC)CN(C)C2=O`, the call was inactive.

As to `COc1ccccc1-c1ccccc1[C@H]1[C@H](C#N)N(C(=O)C2CCC2)[C@H]1CO`, the outcome was inactive.

Turning to `COc1ccccc1S(=O)(=O)N(C)C[C@H]1Oc2cc(/C=C/c3ccccc3)ccc2S(=O)(=O)N([C@H](C)CO)C[C@@H]1C`, the molecule was called inactive.

As to `COc1ccc(NC(=O)Nc2ccc3c(c2)[C@@H]2C[C@H](CC(=O)N[C@@H](C)c4ccccc4)O[C@H](CO)[C@@H]2O3)cc1`, the molecule was classed as inactive.

As to `N#Cc1ccc(-c2ccc(C3[C@@H]4CN(C(=O)C5CCCC5)C[C@H]3N4)cc2)cc1` (some centres not stated), the molecule was called inactive.

Regarding `CN(C)CC(=O)N1C[C@@H]2N[C@H](C1)C2c1ccc(/C=C/c2ccccc2)cc1` (some centres not stated), the call was inactive.

Take `CN(C)CC#Cc1ccc([C@H]2[C@H](CO)N3CCCCN(C(=O)CN(C)C)C[C@@H]23)cc1`: the call was inactive.

Take `N#Cc1ccc(-c2ccc(C3[C@@H]4CN(C(=O)C5CCCCC5)C[C@H]3N4)cc2)cc1` (some centres not stated): the molecule was called inactive.

Turning to `CN(C)C(=O)c1ccc(-c2ccc([C@H]3[C@H](CO)N4CCCCN(C(=O)C5CC5)C[C@@H]34)cc2)cc1`, the molecule was called inactive.

In the case of `O=C(C1CC1)N1C[C@@H]2N[C@H](C1)C2c1ccc(-c2ccccc2F)cc1` (some centres not stated), the result was inactive.
